The entries come from a sample that favours hits as a whole.
CBX7 inh: inhibitors of human CBX7 binding to H3K27me3 peptide; O95931; AlphaScreen His6-CBX7 / biotin-H3K27me3 peptide binding; stronger effect = lower value; normalised signal (fraction of DMSO) (concentration not given with the values); 66,000 tested, 1.1% active; AID 1224903; in the data active = normalised signal below about 0.5
Target sequence (O95931 whole entry, looked up): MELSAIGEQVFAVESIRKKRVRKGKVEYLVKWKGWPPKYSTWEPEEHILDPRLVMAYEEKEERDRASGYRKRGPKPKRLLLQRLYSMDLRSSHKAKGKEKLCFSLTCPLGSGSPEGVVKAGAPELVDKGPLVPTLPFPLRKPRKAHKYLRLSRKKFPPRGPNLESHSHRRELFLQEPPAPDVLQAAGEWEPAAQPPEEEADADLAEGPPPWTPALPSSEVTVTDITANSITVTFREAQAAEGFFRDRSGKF
Of the large screens only hits and unclear results are named; the others gave an inactive call; ! = a repeat was not active.

CCCCC(=O)N1c2ccccc2NC2=C(C(=O)CCC2)C1c1ccccc1OC (stereo not given)	none
Cc1nc2ccc(S(=O)(=O)NC(C(=O)NCc3ccc(C(=O)O)cc3)C(C)C)cc2s1 (stereo not given)	none
COc1ccc(-c2noc(CCC(=O)NCCCOC(C)C)n2)cc1	none
CCOC(=O)N1CCc2c(sc(NCc3cccs3)c2C(=O)Nc2cc(OC)ccc2OC)C1	CBX7 inh 0.47
CC1CCN(c2oc(COc3cccc(Cl)c3)nc2C#N)CC1	none
COCCCNC(=O)CSc1nc(-c2ccc(Cl)cc2)[nH]c1-c1ccc(C)cc1	none
N#Cc1nc(COc2cccc(Cl)c2)oc1N1CCCCCC1	CBX7 inh 0.45
CCOC(=O)N1CCN(C(=O)C2CCCN(c3nc4ccc(OCC)cc4s3)C2)CC1 (stereo not given)	none
COCCCNC(=O)c1c[nH]c2ccc(S(=O)(=O)Nc3cc(C)cc(C)c3)cc2c1=O	none
COc1ccc(NC(=O)C(Cc2ccccc2)NS(=O)(=O)c2ccc3c(c2)CCC(=O)N3)cc1 (stereo not given)	none
CCc1ccccc1Nc1nc(-c2ccc(OC)cc2)cs1	none
COc1ccc(-n2cnc3cc(NS(=O)(=O)c4ccccc4)ccc32)cc1	none
CCOc1ccc2nc(N3CCCC(C(=O)Nc4cc(Cl)ccc4OC)C3)sc2c1 (stereo not given)	none
CCOc1ccc(NCc2nc3ccccc3n2CCOc2ccc(C)cc2)cc1	none
N#Cc1nc(COc2ccccc2Cl)oc1N1CCCCCC1	none
CCN(CC)c1ccc(Nc2nc(-c3c(C)nc4ncccn34)cs2)cc1	CBX7 inh 0.331
CCn1cnc2cc(NCc3cccc(OC)c3OC)ccc21	none
CCCN1CCCc2cc(CN(CCCOC)C(=O)Nc3ccc(C)c(C)c3)ccc21	none
COc1ccc(-c2csc(NC(=O)c3cccc(Oc4ccccc4)c3)n2)c(OC)c1	none
COc1cccc(CNc2ccc3c(c2)nc(C)n3C)c1	none
Cc1ncoc1C(=O)Nc1ccccc1C(F)(F)F	none
COc1ccc(Cl)cc1NC(=O)C1CCCN(S(=O)(=O)c2cnc[nH]2)C1 (stereo not given)	none
Cc1ccc(-c2noc(CCC(=O)NCCCN3CCCCCC3)n2)cc1	none
CCN1C(=O)c2ccccc2S(=O)c2ccc(C(=O)NC(C)CCc3ccccc3)cc21 (stereo not given)	none
COC(=O)c1c[nH]n2c(NC3CCCC3)c(-c3cccc(Br)c3)nc12	none
CCOc1ccc2nc(SCC(=O)Nc3ccc(S(N)(=O)=O)cc3)[nH]c2c1	none
CCOc1ccc2nc(N3CCC(C(=O)Nc4ccc(Cl)cc4)CC3)sc2c1	none
Cc1ccc(-c2nnc(Nc3ccc(O)cc3)c3ccccc23)cc1S(=O)(=O)NC(C)(C)C	none
CCc1nnc(NC(=O)c2ccc(S(=O)(=O)N(CC(C)C)CC(C)C)cc2)o1	CBX7 inh 0.104
O=C(Nc1nc(-c2ccncc2)cs1)c1cccc(Oc2ccccc2)c1	none
Cc1ccn2c(NC3CCCCC3)c(-c3ccccn3)nc2c1	CBX7 inh 0.46
Cc1cc(C)nc(NC(=O)c2cc(-c3ccc(Br)cc3)nc3ccccc23)c1	none
Cc1ccc(-c2nnc(Nc3ccc4c(c3)ncn4C)c3ccccc23)cc1	none
O=C(c1ccccc1Cl)N(Cc1cccs1)C1CCS(=O)(=O)C1 (stereo not given)	none
COc1ccc(C2(CNC(=O)CCOc3ccccc3)CCOCC2)cc1	none
CC(=O)Nc1ccc(NS(=O)(=O)c2cccc3cccnc23)cc1	none
COc1ccc(-n2nc3c(c2NC(=O)c2cc(C)cc(C)c2)CSC3)cc1	none
Cc1cccc(-n2c(-c3ccccc3F)nc3c(cnn3-c3ccccc3)c2=O)c1	CBX7 inh 0.49
CCOc1ccc(C2c3[nH]c4ccccc4c3CCN2C(=O)c2ccccc2C)cc1 (stereo not given)	none
COc1cccc(OC)c1C(=O)Nc1ccc(S(=O)(=O)Nc2nccs2)cc1	none
COC(=O)c1ccc(NC(=O)c2c(NCc3cccc(OC)c3)sc3c2CCCC3)cc1	none
CC(=O)Nc1nnc(Cc2ccc(Cl)c(Cl)c2)s1	none
COc1ccc(-n2c(Cc3cc(=O)[nH]c(=O)[nH]3)nnc2SCC(=O)Nc2ccc(C)cc2)cc1	none
c1ccc(-c2nnc3sc(-c4cnccn4)nn23)cc1	none
Cc1ccc(Nc2nc(-c3ccccc3)cs2)cc1Cl	none
O=C(Nc1ccc(Br)cc1)c1nc[nH]c1C(=O)O	CBX7 inh 0
Cc1nc2ccc(S(=O)(=O)NC(C(=O)NC3CCCCCC3)C(C)C)cc2s1 (stereo not given)	none
Clc1ccc(-c2csc(Nc3ccc(Br)cc3)n2)cc1	none
CCCCNC(=O)c1cc(Nc2ccccc2CC)nc2ccccc12	none
CCCCn1cnc2cc(NCc3cccc(Br)c3)ccc21	CBX7 inh 0.25
O=C(c1ccc2c(c1)N(Cc1ccccc1)CCS2)N1CCN(Cc2ccccc2)CC1	CBX7 inh 0.37
COc1cccc(NC(=O)CC2Sc3ccc(C(F)(F)F)cc3NC2=O)c1 (stereo not given)	none
CCc1ccc(Nc2nc3ccccc3nc2NS(=O)(=O)c2ccc(C)cc2)cc1	none
COc1ccccc1CNC(=O)c1cc(Nc2ccccc2C)nc2ccccc12	none
O=C(NCc1ccccn1)C(=O)Nc1ccc2c(c1)OCO2	none
O=C(c1ccc2c(c1)N(Cc1ccc(F)cc1)CCS2)N1CCN(c2ccccc2)CC1	none
Cc1ccc(-c2nc3ncccn3c2NC2CCCCC2)cc1	none
COc1cccc(-n2c(-c3ccccc3F)nc3c(cnn3-c3ccc(C)cc3)c2=O)c1	none
Cc1ccc(Nc2nc(-c3ccc(Cl)cc3)cs2)cc1C	none
Fc1ccc(-c2cc(-c3ccccc3)nc3ncnn23)cc1	none
CCc1cc(C(=O)Cc2ccc3ccccc3n2)c(O)cc1OC	CBX7 inh 0.34
COc1cccc(-c2nc(SCC(=O)NC3CCCC3)c(-c3ccc(C)cc3)[nH]2)c1	none
O=C(Nc1ccccc1Cl)C1CCCN(C(=O)c2cnn(-c3ccccc3)c2-n2cccc2)C1 (stereo not given)	none
O=C(c1ccc2c(c1)N(Cc1ccccc1)CCS2)N1CCN(c2ccc(Cl)cc2)CC1	none
COc1ccccc1NC(=O)CSc1nccn1-c1ccc(Cl)cc1	none
CC(C)CN(CC(C)C)S(=O)(=O)c1ccc2c(c1)CCN2C(=O)C1CCC1	none
CCCCOc1cccc(-c2nc3c(C(=O)OC)c[nH]n3c2NC2CCCCCC2)c1	CBX7 inh 0.46
CCCNC(=O)C1CCCN(c2nc3ccc(OCC)cc3s2)C1 (stereo not given)	none
CCCC(=O)NCCCc1nc2ccccc2n1Cc1ccccc1C	none
CC(=O)Nc1ccc(NC2c3ccccc3C(=O)N2Cc2ccccc2Cl)cc1 (stereo not given)	none
CCCN1CCCc2cc(CN(CCCOC)C(=O)Nc3ccc(OCC)cc3)ccc21	CBX7 inh 0.23
Cc1onc(-c2ccccc2)c1C(=O)Nc1ccc(S(=O)(=O)Nc2nccs2)cc1	none
COc1ccc(-c2noc(C(c3ccccc3)c3ccccc3)n2)cc1	none
CCCCOc1ccc(-c2nc3ncccn3c2NC2CCCC2)cc1	none
Cc1cccc(N2CCN(C(=O)c3cnn(-c4ccccc4)c3-n3cccc3)CC2C)c1 (stereo not given)	none
CCOc1ccccc1NC(=O)CSc1nccn1-c1cccc(OC)c1	CBX7 inh 0.48
CC(C)c1ccc(C(c2ccccc2)N2CCN(C(=O)CCc3c[nH]c4ccccc34)CC2)cc1 (stereo not given)	none
COc1ccc(-n2cnc3cc(NCc4cccc5ccccc45)ccc32)cc1	CBX7 inh 0.311
CCCn1cnc2cc(NCc3ccc(Br)cc3)ccc21	CBX7 inh 0.326
CN1CCN(C(=O)c2ccc3c(c2)N(Cc2ccccc2F)C(=O)c2ccccc2S3(=O)=O)CC1	none

From PubChem BioAssay
